According to PubChem BioAssay AID1508621 (National Center for Advancing Translational Sciences (NCATS), 2021):
Inconclusive results are not listed. A number with no mark means an inactive call. Active and inactive are the calls of the source. The call rests on the fitted dose curve; in most records, active means well fitted inhibition curve with a large enough effect; inconclusive means small, poorly fitted or top-dose-only effect; inactive means no such curve, though single readings can be large or run the other way.

assay: Confirmatory qHTS for Identification of Small Molecule Inhibitors of Huntingtin Promoter Activity; conditions: HEK293 HTT promoter firefly luciferase reporter, 24 h; series mostly up to 57.5 µM; activity change, negative = inhibition: at the top concentration; further: nearly all actives have a fitted effect of over 65% in size;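 on activity change, negative = inhibition: 0% = vehicle control and -100% = zero luminescence signal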
Method in brief: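 HEK293 luciferase reporter cells, 2,500/well, cultured 24 h, then exposed to compounds at up to 57.5 uM final for 24 h at 37C. Firefly luciferase luminescence read; normalized to vehicle (0%) and zero RLU (-100%).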
Potency means the concentration at half of the fitted maximal effect.

SMILES | activity change, negative = inhibition | Potency
Cc1ccc(CN(C(=O)COc2cccc(Cl)c2)c2ccccn2)o1 | -16.3% | –
CC(C)[C@H](C(=O)Nc1ccc(C(=O)NO)cc1)c1ccccc1 | 20.6% | –
CCOC(=O)c1ccc(C#Cc2ccc3c(c2)C(C)(C)CCS3)nc1 | -21.2% | –
CC(=O)N1CCCc2cc(S(=O)(=O)N3CCCC(C(=O)N4CCN(c5ccccc5)CC4)C3)ccc21 (stereo unspecified) | – | 9.53 µM (active)
CC(C)c1nc2ccc(C(=O)NCCCN3CCN(c4cccc(Cl)c4)CC3)cc2o1 | 12.1% | –
COc1ccc(S(=O)(=O)Nc2cc(-c3cn4ccc(C)cc4n3)ccc2C)cc1OC | -0.512% | –
CCCCN1CC(c2nc3ccccc3n2CCCCOc2ccc(C)c(C)c2)CC1=O (stereo unspecified) | – | 19 µM (active)
Cc1ccccc1OCC(=O)Nc1ccccc1C(=O)OCc1cc(=O)n2c(C)csc2n1 | -16.3% | –
O=C(CSc1ccc(-c2ccccn2)nn1)Nc1ccc(F)c(F)c1 | -17.4% | –
CN(C)Cc1ccc(-c2nc3cccc4c3n2CCNC4=O)cc1 | -26.9% | –
O=C(NCc1cccs1)c1ccc(Cn2c(SCc3ccc(F)cc3)nc3cccnc32)cc1 | -22.4% | –
N#CCNC(=O)c1ccc(-c2ccnc(Nc3ccc(N4CCOCC4)cc3)n2)cc1 | -12.3% | –
COc1ccc(-c2nc(N3CCOCC3)c3sc(CN(C)c4ncc(C(=O)NO)cn4)cc3n2)cn1 | 1.4% | –
COc1ccc(-c2nnc(C3CCN(C(=O)c4ccccc4F)CC3)o2)cc1 | 12.9% | –
Cc1ccc(C(=O)Nc2ccc(F)cc2)cc1S(=O)(=O)N1CCCCCC1 | -22.1% | –
CN[C@H]1[C@@H](O)[C@@H]2O[C@@H]3O[C@H](C)CC(=O)[C@]3(O)O[C@@H]2[C@@H](NC)[C@H]1O | -9.55% | –
